Experimental data: paper PMC5540273 (PLoS ONE, 2017)

test system: T1, LKB1; settings: concentration: 1 μM,replicates: in singlicate; n = 1
T1 construct: gene STK11
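Further: KINOMEscan kinase panel screen.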

| SMILES | %Inh [%] |
| --- | --- |
| Cn1ccc2ncnc(Oc3ccc(NC(=O)Nc4cc(C(C)(C)C)on4)c(Cl)c3)c21 | 0 |
| CC(=O)Nc1ccc(-c2cc3ncnc(SCC(=O)O)c3s2)cc1 | 0 |
| CN(c1ccccc1CNc1nc(Nc2ccc3c(c2)CC(=O)N3)ncc1C(F)(F)F)S(C)(=O)=O | 0 |
| FC(F)(F)c1cc(Br)cc(Nc2nccc(-c3cnn4ncccc34)n2)c1 [GW810578] | 14 |
| O=C1NCCc2[nH]c(-c3ccncc3)cc21 | 0 |
| O=C(Nc1cccc(C(F)(F)F)c1)c1cccc(Oc2ccc3nccn3n2)c1 | 0 |
| Cc1ccc(CC(=O)N2CCc3cc(-c4cn(C)c5ncnc(N)c45)ccc32)cc1 [GSK2634758] | 19 |
| COC(=O)c1cccc(NC(=O)NC2CCN(c3ccnc(NCc4ccc(F)cc4)n3)CC2)c1 [GSK1379860] | 0 |
| Cn1ccc2ncnc(Oc3ccc(NC(=O)Nc4ccnc(C(F)(F)F)c4)c(Cl)c3)c21 | 8 |
| O=C(NOCC1CC1)c1cc(Br)c(F)c(F)c1Nc1ccc(I)cc1Cl | 7 |
| COc1ccc(Nc2nccc(N3CCC(NC(=O)c4cccc(C#N)c4)C3)n2)cc1 (stereo not shown) [GSK1379730] | 2 |
| COc1cccc(C2=C(Nc3cccc(Cl)c3)C(=O)NC2=O)c1 [SB-341556] | 0 |
| Cc1n[nH]c2cc(Nc3ccnc(Nc4cccc(CN5CCOCC5)c4)n3)ccc12 [GW682569] | 17 |
| C[C@@H]1CNc2c(sc3ccc4nc(-c5ccncc5)ccc4c23)C(=O)N1 | 0 |
| C[C@@H]1CCN(C(=O)N2CCCC2)C[C@@H]1N(C)c1ncnc2[nH]ccc12 | 0 |
| Cl.c1ccc(Oc2ccc(Nc3ccnc4cc(-c5ccc(CN6CCNCC6)o5)ccc34)cc2)nc1 [GW567142] | 0 |
| COc1cc2c(Nc3ccc(NC(=O)c4ccccc4)cc3)ncnc2cc1OCCCN1CCOCC1 [GSK301329] | 0 |
| c1ccc(Oc2ccc(Nc3ccnc4ccc(-c5ccccn5)cc34)cc2)cc1 [GW407034] | 0 |
| COc1cc2ncn(-c3cc(OCC4CCCCC4)c(C(N)=O)s3)c2cc1OC [GSK204559] | 0 |

| SMILES | %Inh [%] |
| --- | --- |
| C[C@@H]1CNc2c(sc3ccc4nc(-c5ccc(O)cc5)ccc4c23)C(=O)N1 | 0 |
| NC(=O)c1ccc(-c2cc3ncnc(SCC(=O)O)c3s2)cc1 | 18 |
| CS(=O)(=O)Nc1ccc(-c2ccnc3[nH]ccc23)cc1 [GSK993273] | 0 |
| N#Cc1cccc(C(=O)NC2CCN(c3ccnc(Nc4ccc(F)cc4)n3)C2)c1 (stereo not shown) [GSK1379708] | 0 |
| CS(=O)(=O)c1cccc(CNc2nc(Nc3ccc4c(c3)[C@@H]3C[C@@H]4CNC3=O)ncc2C(F)(F)F)c1 | 12 |
| COc1cc(Nc2nccc(N3CCC(NC(=O)c4cccc(C#N)c4)C3)n2)cc(OC)c1OC (stereo not shown) [GSK1379751] | 0 |
| CN1CCN(CCCNc2nccc(-c3c(-c4ccc(F)cc4)nn4cc(C(N)=O)ccc34)n2)CC1 [GW622475] | 0 |
| COc1cccc(OC)c1C(=O)Nc1cccc(-c2nn3ccccc3c2-c2ccnc(Nc3cccc(F)c3)n2)c1 [GSK361065] | 6 |
| CCOC(=O)N1CCC(n2cnc(-c3ccc(F)cc3)c2-c2ccnc(N)n2)CC1 [SB-219952] | 15 |
| COC(=O)Nc1nc2cc(Oc3ccc(NC(=O)Nc4cc(C(F)(F)F)ccc4Cl)cc3)ccc2[nH]1.Cl [GW697465] | 14 |
| CS(=O)c1ccc(-c2coc3ccc(-c4n[nH]c(=O)o4)cc23)cc1 (stereo not shown) | 16 |
| Cn1ccc2ncnc(Oc3ccc(NC(=O)Nc4cncc(C(F)(F)F)c4)c(Cl)c3)c21 | 0 |
| Nc1nccc(-c2ccc3c(N)n[nH]c3c2)n1 [GSK1034945] | 4 |
| NC(=O)Nc1sc(-c2ccc(F)cc2)cc1C(N)=O [GW789449] | 0 |
| CN1CCN(CCNc2nc3cc(Oc4ccc(NC(=O)Nc5cc(C(F)(F)F)ccc5F)cc4)ccc3[nH]2)CC1.Cl.Cl [GW768504] | 38 |
| Cl.Nc1n[nH]c2cc(-c3ccccn3)ccc12 [GSK2189892] | 12 |
| CCn1c(-c2nonc2N)nc2cncc(CNC3CCNCC3)c21.Cl [SB-747651] | 0 |
| Cn1ccc2ncnc(Oc3ccc(NC(=O)Nc4cccc(C(F)(F)F)c4)c(Cl)c3)c21 | 11 |
